Measured values reported in the OligoGym collection.
Also: reference of the scale not given here.

Each sequence was assayed against SIRPD (assay: pooled miR-30 sensor sort-seq; sequence = guide strand). Details: shRNA.
Sequence TTAATTTCCGGTTTGGCCCTGT has a sensor-assay potency score (higher = more potent) of 0.897. For TTTGTTATTTACTTGTACGTTC, the sensor-assay potency score (higher = more potent) was 0.326. TTACTCTGGGAAAGTTACCTTG was tested, and the sensor-assay potency score (higher = more potent) was -0.709. Work on ATTTATTGTACGATCAAGCTGG yielded a sensor-assay potency score (higher = more potent) of 0.545. In the case of TTGAACCACAAGACAGGTCCAT, the sensor-assay potency score (higher = more potent) is reported as -0.0742.

The sequences below were run against SIRT4 in the same assay as above. Details: shRNA.
Work on TTGTGCACAAAATCAACCTTGT yielded a sensor-assay potency score (higher = more potent) of 0.469. Sequence TTTTGCTGACCTGAAAGTCAAC has a sensor-assay potency score (higher = more potent) of -1.46. ATGTTCAGTATTGCAATCGGGA gave a sensor-assay potency score (higher = more potent) of -1.33. For ATACCTGCAAGGATGATCCCAC, the sensor-assay potency score (higher = more potent) was 0.445. TATTGCAATCGGGAGCTTCTTC showed a sensor-assay potency score (higher = more potent) of -0.488. TTTCTGACCTGTAGTCTGGTAT was tested, and the sensor-assay potency score (higher = more potent) was -0.224. With TGTAACTCTTTGACCTTCTCAG the sensor-assay potency score (higher = more potent) was 0.0606. Sequence TTCTTTTACACGCTTGTGCACA has a sensor-assay potency score (higher = more potent) of -0.806. Work on TTTTCTGACCTGTAGTCTGGTA yielded a sensor-assay potency score (higher = more potent) of -0.377. Work on TTGAACGCAGGTTGGGACCTGA yielded a sensor-assay potency score (higher = more potent) of 0.0552. In the case of TTTTTCTGACCTGTAGTCTGGT, the sensor-assay potency score (higher = more potent) is reported as 0.35.

These sequences were tested against SIRT7 in the same assay as above. Details: shRNA.
TGGGTACTTCTTTAGAACCTTC showed a sensor-assay potency score (higher = more potent) of -0.762. For TTCTTTAGAACCTTCAGGCTGG, the sensor-assay potency score (higher = more potent) was 0.828. In the case of TTCAATGTACATGTTCCCGTGG, the sensor-assay potency score (higher = more potent) is reported as 0.307. With TTCTTCACCAGCACGCAGGGGA the sensor-assay potency score (higher = more potent) was -0.0799. TTCTGCACAGCGACTTCCGACT gave a sensor-assay potency score (higher = more potent) of -1.07. TTGGTCATGCACCAGAGGCGTG showed a sensor-assay potency score (higher = more potent) of -1.42. Sequence TCCGTCACATCGAACACCCGCA has a sensor-assay potency score (higher = more potent) of -0.639. TGAAGCAGTGTCCACACTCCAT gave a sensor-assay potency score (higher = more potent) of -1.07. ATGACGTCATCACACTTCCCAT showed a sensor-assay potency score (higher = more potent) of -1.31. With TAACGCTTCTCCCTTTCTGAAG the sensor-assay potency score (higher = more potent) was -1.56. TTCTGAAGCAGTGTCCACACTC was tested, and the sensor-assay potency score (higher = more potent) was -0.449. TAGACGACCAAGTATTTGGCGT gave a sensor-assay potency score (higher = more potent) of -0.403.

These sequences were tested against SIX1 in the same assay as above. Details: shRNA.
In the case of TTTCTATTTACAAGTGTCCCTA, the sensor-assay potency score (higher = more potent) is reported as -0.676. Sequence ATATTTGTGAAAGTCCACCATT has a sensor-assay potency score (higher = more potent) of -0.953. In the case of TTGAGTACGCTCTCGTTCTTGT, the sensor-assay potency score (higher = more potent) is reported as -0.00831. With TTCTATTTACAAGTGTCCCTAG the sensor-assay potency score (higher = more potent) was 0.0217. TTCTGAGCTGGACATGAGCGGC was tested, and the sensor-assay potency score (higher = more potent) was -1.35. Work on TTGTTTTCGGTGTTCTCCCTTT yielded a sensor-assay potency score (higher = more potent) of -0.196. TTAAGCTTGAGATCGCTGTTGG showed a sensor-assay potency score (higher = more potent) of 0.117. Work on TTCTCCTTGAAGCAGTAGCTGG yielded a sensor-assay potency score (higher = more potent) of -1.4. TTCTTGTGCAGGTGGTCGCAGG was tested, and the sensor-assay potency score (higher = more potent) was -1.02. Work on AACAACTCCAGAAACAAGCTGC yielded a sensor-assay potency score (higher = more potent) of -0.198. Work on TACAAGTGTCCCTAGTCGCTGC yielded a sensor-assay potency score (higher = more potent) of 0.379. TTTATGCGCAAACAACTCCAGA was tested, and the sensor-assay potency score (higher = more potent) was -1.43.
